Test results taken from PMC4336329 (PLoS ONE, 2015).
About 2,200 (0.71%) of roughly 310,000 compounds showed an effect of 50% or more. Effects have a minus sign here. Only a selection was taken, and strong results are over-represented in it overall.

target: human ether-à-go-go-related gene (hERG) potassium channel (human, UniProt Q12809); assay: primary screen, population patch clamp on CHO cells stably expressing hERG; higher = less effect of the substance
Sequence (Q12809 whole entry, looked up): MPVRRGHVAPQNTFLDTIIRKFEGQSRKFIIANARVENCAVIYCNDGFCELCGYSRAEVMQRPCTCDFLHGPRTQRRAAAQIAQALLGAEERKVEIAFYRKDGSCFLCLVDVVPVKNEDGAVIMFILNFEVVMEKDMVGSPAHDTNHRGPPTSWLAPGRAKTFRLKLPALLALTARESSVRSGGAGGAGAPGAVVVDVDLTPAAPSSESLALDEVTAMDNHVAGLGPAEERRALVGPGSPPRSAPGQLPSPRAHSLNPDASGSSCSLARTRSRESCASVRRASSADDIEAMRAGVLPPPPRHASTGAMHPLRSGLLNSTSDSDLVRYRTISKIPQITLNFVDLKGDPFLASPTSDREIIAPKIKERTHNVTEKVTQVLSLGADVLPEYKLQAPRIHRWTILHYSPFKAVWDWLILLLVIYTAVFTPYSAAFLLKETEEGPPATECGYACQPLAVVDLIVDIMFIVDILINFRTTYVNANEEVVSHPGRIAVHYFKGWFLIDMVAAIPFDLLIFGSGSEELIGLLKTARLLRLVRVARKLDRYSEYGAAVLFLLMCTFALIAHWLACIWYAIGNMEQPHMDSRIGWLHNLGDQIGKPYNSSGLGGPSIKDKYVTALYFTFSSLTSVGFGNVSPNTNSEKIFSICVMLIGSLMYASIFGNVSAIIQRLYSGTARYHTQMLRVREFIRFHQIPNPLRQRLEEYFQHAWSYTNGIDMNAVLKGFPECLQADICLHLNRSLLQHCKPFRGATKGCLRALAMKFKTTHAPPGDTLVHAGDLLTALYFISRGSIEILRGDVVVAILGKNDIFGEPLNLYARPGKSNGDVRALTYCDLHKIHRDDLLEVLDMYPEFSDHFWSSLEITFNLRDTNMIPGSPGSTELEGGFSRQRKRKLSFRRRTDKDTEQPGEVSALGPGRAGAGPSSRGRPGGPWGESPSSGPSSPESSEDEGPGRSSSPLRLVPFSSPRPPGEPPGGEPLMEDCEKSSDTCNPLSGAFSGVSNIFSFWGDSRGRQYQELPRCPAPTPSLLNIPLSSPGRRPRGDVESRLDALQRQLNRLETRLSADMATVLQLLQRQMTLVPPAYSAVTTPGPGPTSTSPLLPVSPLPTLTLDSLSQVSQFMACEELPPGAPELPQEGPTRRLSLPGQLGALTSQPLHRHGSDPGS

First: CC(C)c1ccc(NC(=O)CSc2nnc(-c3ccccn3)n2C)cc1
Second: CCn1c(Cc2cccs2)nnc1SCC(=O)c1ccc(C)cc1
The “hERG current change (%, negative = inhibition) at 1uM” value of the first is lower: -4.65% for the first, 5.59% for the second.

Going from `COc1ccc(/C=N/Nc2ccccc2C(=O)O)cc1Cn1cc([N+](=O)[O-])cn1` to `COc1ccc(C2CC(=O)C(C=NCCN3CCN(C(=S)Nc4ccccc4)CC3)=C(O)C2)cc1OC` (stereo not drawn), the “hERG current change (%, negative = inhibition) at 1uM” value falls from 6.26% to 1.75%.

First: O=C(Nc1ccc(OC(F)(F)F)cc1)C1CCCN(S(=O)(=O)c2cccnc2)C1 (stereo not drawn)
Second: Cc1nnsc1C(=O)Nc1ccc(S(=O)(=O)N2CCCCC2C)cc1 (stereo not drawn)
The “hERG current change (%, negative = inhibition) at 1uM” value of the first is lower: -4.09% for the first, 12.5% for the second.

Going from `Cc1nnsc1C(=O)N1CCCC(C(=O)c2ccc(C(F)(F)F)cc2)C1` (stereo not drawn) to `CC1CCCCN1C(=O)Nc1cccc(C(F)(F)F)c1` (stereo not drawn), the “hERG current change (%, negative = inhibition) at 1uM” value rises from 3.88% to 9.57%.

Going from `CCOc1ccc(-c2cc(C)[n+](CCc3ccc(OC)c(OC)c3)c(-c3ccc(OCC)cc3)c2)cc1.[O-][Cl+3]([O-])([O-])[O-]` to `CCOc1ccc(-c2cc(C)[n+](CCO)c(-c3ccc(OCC)cc3)c2)cc1.[O-][Cl+3]([O-])([O-])[O-]`, the “hERG current change (%, negative = inhibition) at 1uM” value rises from -70.1% to 1.92%.

First: Cc1cc(-c2ccccc2)cc(-c2ccccc2)[n+]1CCc1ccccc1.[O-][Cl+3]([O-])([O-])[O-]
Second: Cc1cc(-c2ccccc2)cc(C)[n+]1Cc1ccccc1.[O-][Cl+3]([O-])([O-])[O-]
The “hERG current change (%, negative = inhibition) at 1uM” value of the first is lower: -78.4% for the first, 6.49% for the second.

Compared with `CCOc1ccc(-c2cc(C)[n+](CCN(CC)CC)c(-c3ccc(OCC)cc3)c2)cc1.[O-][Cl+3]([O-])([O-])[O-]`, `O=[N+]([O-])c1ccc(C[n+]2c(-c3ccccc3)cc(-c3ccccc3)cc2-c2ccccc2)cc1.[O-][Cl+3]([O-])([O-])[O-]` is higher in “hERG current change (%, negative = inhibition) at 1uM” value: -19.3% for the first, 7.61% for the second.

First: CCNc1nc(NCC)nc(N/N=C/c2ccc(Br)cc2)n1
Second: COc1nc(N(C)S(=O)(=O)c2ccc(C)cc2)nc(C)c1Br
The “hERG current change (%, negative = inhibition) at 1uM” value of the first is lower: 8.67% for the first, 16.5% for the second.

First: COc1ccc2c(C=O)c[nH]c2c1
Second: COc1ccc(C2CC(=O)C(C=NCCO)=C(O)C2)cc1OC (stereo not drawn)
The “hERG current change (%, negative = inhibition) at 1uM” value of the first is lower: 6.81% for the first, 13.4% for the second.

Going from `Cc1ccccc1Nc1nc(N)nc(COC(=O)c2cccc(S(=O)(=O)N(C)C)c2)n1` to `CCOC(=O)c1cnc(-n2nc(C)cc2C)nc1NNc1nc(-c2ccccc2)cc(-c2ccccc2)n1`, the “hERG current change (%, negative = inhibition) at 1uM” value falls from 8.43% to -1.53%.

First: O=C1CCCN1CCCNS(=O)(=O)c1ccc(F)c(F)c1
Second: CC(C)CNS(=O)(=O)c1ccc(OCC(=O)Nc2ccc3c(c2)OCCO3)cc1
The “hERG current change (%, negative = inhibition) at 1uM” value of the first is lower: 13.5% for the first, 14.4% for the second.

Going from `COc1ccc(-c2cc(-c3ccco3)[nH]c(=O)c2C#N)cc1OC` to `COc1ccc(CCNC(=O)c2ccc3nc(N4CCOCC4)sc3c2)cc1OC`, the “hERG current change (%, negative = inhibition) at 1uM” value falls from 13.5% to 4.99%.

Compared with `CCCCCC(=O)N1CCN(CCN=CC2=C(O)CC(c3ccc(OC)c(OC)c3)CC2=O)CC1` (stereo not drawn), `CCCCCC(=O)N1CCN(CCN=CC2=C(O)CC(c3ccc(OC)cc3)CC2=O)CC1` (stereo not drawn) is higher in “hERG current change (%, negative = inhibition) at 1uM” value: -56.5% for the first, -54.5% for the second.

Compared with `COc1ccc(C2CC(=O)C(C=NCCN3CCN(C(C)=O)CC3)=C(O)C2)cc1` (stereo not drawn), `CCC(=O)N1CCN(CCN=CC2=C(O)CC(c3ccc(OC)cc3)CC2=O)CC1` (stereo not drawn) is higher in “hERG current change (%, negative = inhibition) at 1uM” value: 0.835% for the first, 8.12% for the second.

Going from `Cc1ccc(N2C(=O)/C(=C/N3CCN(C(=O)c4ccco4)CC3)C(=O)NC2=S)cc1C` to `Cc1ccc(OCC(O)CN2CCN(Cc3ccc4c(c3)OCO4)CC2)cc1C.Cl` (stereo not drawn), the “hERG current change (%, negative = inhibition) at 1uM” value rises from 1.67% to 5.88%.

Compared with `CC1CCCC(C)N1CC(O)COc1ccc(Cl)cc1` (stereo not drawn), `CC(=O)Nc1ccc(OCC(O)CN2C(C)CCCC2C)cc1.Cl` (stereo not drawn) is higher in “hERG current change (%, negative = inhibition) at 1uM” value: -57.6% for the first, 15.2% for the second.

Going from `Cc1cc(Cl)ccc1OCC(O)CN1C(C)CCCC1C.Cl` (stereo not drawn) to `Cc1ccc(OCC(O)CN2CCC(Cc3ccccc3)CC2)c(C)c1.Cl` (stereo not drawn), the “hERG current change (%, negative = inhibition) at 1uM” value falls from -46.3% to -49.9%.

Going from `OC(COc1ccc(F)cc1Cl)CN1CCc2ccccc2C1` (stereo not drawn) to `Cc1ccc(OCC(O)CN2CCc3ccccc3C2)c(C)c1.Cl` (stereo not drawn), the “hERG current change (%, negative = inhibition) at 1uM” value falls from -10.6% to -42.6%.

Going from `OC(COc1ccc(F)cc1Cl)CN1CCC(Cc2ccccc2)CC1` (stereo not drawn) to `Cl.OC(COc1ccccc1F)CN1CCC(Cc2ccccc2)CC1` (stereo not drawn), the “hERG current change (%, negative = inhibition) at 1uM” value rises from -81.4% to -55.7%.

Compared with `Cc1ccc(C)c(OCC(O)CN2CCC(Cc3ccccc3)CC2)c1.Cl` (stereo not drawn), `COc1cccc(OCC(O)CN2CCC(Cc3ccccc3)CC2)c1.Cl` (stereo not drawn) is lower in “hERG current change (%, negative = inhibition) at 1uM” value: -43.1% for the first, -55.6% for the second.

First: Cl.OC(COCc1ccc2c(c1)OCO2)CN1CCN(Cc2ccccc2)CC1 (stereo not drawn)
Second: Cl.OC(COCc1ccccc1)CN1CCN(Cc2ccc3c(c2)OCO3)CC1 (stereo not drawn)
The “hERG current change (%, negative = inhibition) at 1uM” value of the first is lower: -8.65% for the first, -0.707% for the second.

First: Cc1ccc(OCC(O)CN2CCN(CC(O)COc3ccc(C)cc3Cl)CC2)c(Cl)c1 (stereo not drawn)
Second: Cl.OC(COc1ccccc1)CN1CCN(CC(O)COc2ccccc2)CC1 (stereo not drawn)
The “hERG current change (%, negative = inhibition) at 1uM” value of the first is higher: -5.75% for the first, -19.5% for the second.

Compared with `Cl.OC(COCc1ccc2c(c1)OCO2)CN1CCC(Cc2ccccc2)CC1` (stereo not drawn), `Cl.OC(COc1ccc(Cl)cc1)CN1CCC(Cc2ccccc2)CC1` (stereo not drawn) is lower in “hERG current change (%, negative = inhibition) at 1uM” value: -79.4% for the first, -89.6% for the second.

First: COc1ccc(Cn2c(-c3ccccc3)nc3c(c(=O)c4ccccc4n3C)c2=O)cc1
Second: CCN(CC(=O)Nc1ccc(NC(C)=O)cc1)C(=O)COc1ccccc1-c1ccccc1
The “hERG current change (%, negative = inhibition) at 1uM” value of the first is lower: -7.94% for the first, 12% for the second.

First: Cc1cc(NC(=O)Cc2ccccc2C)no1
Second: C/C(=N/NC(=O)Cc1ccccc1)c1ccc(C)s1
The “hERG current change (%, negative = inhibition) at 1uM” value of the first is lower: 10.2% for the first, 11.5% for the second.

Going from `O=C(Nc1nc(-c2cccs2)cs1)c1ccc(Cl)s1` to `O=C(CSc1nc(C2CC2)n(-c2ccccc2)n1)NCc1ccco1`, the “hERG current change (%, negative = inhibition) at 1uM” value rises from -6.43% to -3.27%.

First: Cc1cc2nn(-c3ccc(Cl)cc3)nc2cc1N
Second: COC(=O)c1ccc(N2C(=O)CC(N(C)Cc3ccccc3)C2=O)cc1 (stereo not drawn)
The “hERG current change (%, negative = inhibition) at 1uM” value of the first is higher: 14% for the first, 13.1% for the second.

First: CCO/C=C/C(O)(CNC(=O)COc1ccccc1F)C(F)(F)F (stereo not drawn)
Second: CCOc1ccc(OCC)c(S(=O)(=O)NNC(=O)c2c(C)nc3ccccn23)c1
The “hERG current change (%, negative = inhibition) at 1uM” value of the first is higher: 19.8% for the first, 5.91% for the second.

Going from `CN1C(=O)N(c2nnc(C(C)(C)C)s2)C(=O)C1c1ccccc1` (stereo not drawn) to `O=C(NCCc1ccccc1)C1CC(=O)N(c2ccc3c(c2)OCCO3)C1` (stereo not drawn), the “hERG current change (%, negative = inhibition) at 1uM” value falls from 14.2% to 7.34%.

Going from `Cc1c(Cl)cccc1NC(=S)NNc1ncc(C(F)(F)F)cc1Cl` to `Cc1cccc(OCC(O)CN2CCc3ccccc3C2)c1.Cl` (stereo not drawn), the “hERG current change (%, negative = inhibition) at 1uM” value falls from 4.45% to -0.945%.

First: Cl.OC(COc1ccc(Cl)cc1)CN1CCCCC1 (stereo not drawn)
Second: Cl.OC(COc1ccc(Br)cc1)CN1CCCC1 (stereo not drawn)
The “hERG current change (%, negative = inhibition) at 1uM” value of the first is lower: -29.8% for the first, 5.23% for the second.

First: C[C@@H](CN1CCC(Cc2ccccc2)CC1)[C@@H](O)c1ccc(O)cc1.Cl
Second: Cl.OC(COc1ccc(Br)cc1)CN1CCC(Cc2ccccc2)CC1 (stereo not drawn)
The “hERG current change (%, negative = inhibition) at 1uM” value of the first is higher: -60.5% for the first, -83.7% for the second.

Going from `Cl.OC(COc1ccccc1)CN1CCC(Cc2ccccc2)CC1` (stereo not drawn) to `CC(C)OCC(O)CN1CCC(Cc2ccccc2)CC1.Cl` (stereo not drawn), the “hERG current change (%, negative = inhibition) at 1uM” value rises from -78% to -2.15%.

First: CC(C(O)c1ccc(O)cc1)N1CCC(Cc2ccccc2)CC1.O.O=C(O)C(O)C(O)C(=O)O (stereo not drawn)
Second: CC(C(O)c1ccc(O)cc1)N1CCC(Cc2ccccc2)CC1.O=C(O)C(O)C(O)C(=O)O (stereo not drawn)
The “hERG current change (%, negative = inhibition) at 1uM” value of the first is lower: -37.8% for the first, -33.4% for the second.

Going from `COc1ccc(OCC(O)CN2CCc3ccccc3C2)cc1.Cl` (stereo not drawn) to `COc1cccc(OCC(O)CN2CCc3ccccc3C2)c1.Cl` (stereo not drawn), the “hERG current change (%, negative = inhibition) at 1uM” value falls from -2.53% to -57.6%.

Going from `Cl.OC(COc1ccc(Cl)cc1)CN1CCN(c2ccccc2)CC1` (stereo not drawn) to `O=S(=O)(c1ccc(OCC(O)CN2CCC(Cc3ccccc3)CC2)cc1)N1CCOCC1` (stereo not drawn), the “hERG current change (%, negative = inhibition) at 1uM” value falls from 0.0675% to -10.3%.

First: N#CC(C(=O)NCCc1ccccc1)c1nc2ccccc2nc1N1CCCCC1 (stereo not drawn)
Second: COc1cccc(OCC(O)CN2CCN(C(c3ccccc3)c3ccccc3)CC2)c1.Cl (stereo not drawn)
The “hERG current change (%, negative = inhibition) at 1uM” value of the first is higher: 4.11% for the first, 3.72% for the second.

Going from `C/C(=N\NC(=O)C(O)(c1ccccc1)c1ccccc1)c1ccc(NC(=O)CCCC(=O)O)cc1` to `O=C(Nc1ccc(NC(=O)c2cccc([N+](=O)[O-])c2)cc1)c1cccc([N+](=O)[O-])c1`, the “hERG current change (%, negative = inhibition) at 1uM” value falls from 11.3% to 9.44%.

First: COc1ccc(S(=O)(=O)N(C)CC(=O)N2CCOCC2)cc1
Second: COc1ccc(NS(=O)(=O)c2ccc(O)c(C(=O)OCC(=O)N3CC(C)OC(C)C3)c2)cc1 (stereo not drawn)
The “hERG current change (%, negative = inhibition) at 1uM” value of the first is lower: -2.22% for the first, 12.3% for the second.

Compared with `Cc1cc(C)cc(OCC(O)CN2CCN(Cc3ccc4c(c3)OCO4)CC2)c1.Cl` (stereo not drawn), `COc1ccc(OCC(O)CN2CCN(Cc3ccc4c(c3)OCO4)CC2)cc1.Cl` (stereo not drawn) is higher in “hERG current change (%, negative = inhibition) at 1uM” value: -67.9% for the first, -9.87% for the second.

Going from `Cc1cccc(C)c1OCC(O)CN1CCc2ccccc2C1.Cl` (stereo not drawn) to `Cc1ccc(C)c(OCC(O)CN2CCc3ccccc3C2)c1C.Cl` (stereo not drawn), the “hERG current change (%, negative = inhibition) at 1uM” value falls from -24.3% to -56.1%.

Compared with `COc1cccc(OCC(O)CN2CCC(C)CC2)c1.Cl` (stereo not drawn), `CC(=O)N1CCc2cc(Br)cc(S(=O)(=O)CCC(=O)N3CCN(c4ccccn4)CC3)c21` is higher in “hERG current change (%, negative = inhibition) at 1uM” value: 3.42% for the first, 6.2% for the second.
